This is an account of results in PMC7819943, “Rice protein-binding microarrays: a tool to detect cis-acting elements near promoter regions in rice”.

Whole data set: some 68,000 sequences, median “fluorescence intensity (a.u.)” near 9,100, cut for the highest 2% near 16,000. Many of the other results were omitted from the sample, so the highest values are more common in it than they were.

The test deals with OsWRKY34 (Oryza sativa, UniProt Q0JBA9 1-250). As to the kind of experiment: protein-binding microarray (RPBM); PBS, 2% BSA, 51.3 ng/ul salmon testes DNA, 50 uM zinc acetate, 200 nM TF, 25 C, 1 h; high values mean tight binding. Conditions: protein: recombinant; tags: N-terminal polyhistidine and DsRed monomer fusion (pET32a); label: CyDye5-dUTP incorporated in the synthesized complementary strand; 3' TTTTT single-stranded linker to array surface; dsDNA, one strand shown. The method in brief: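 The binding signal is fluorescence intensity per array feature (arbitrary units). Readings came from an Axon 4000B scanner after a washed, 2% BSA-blocked, double-stranded custom Agilent array had been incubated for 1 h at 25 °C with 200 nM protein and 50 µM zinc acetate. The protein was a Ni–NTA-purified transcription factor fused N-terminally to polyhistidine and DsRed, expressed in E. coli BL21-CodonPlus.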
Sequence of OsWRKY34 (Q0JBA9 entry or part of it): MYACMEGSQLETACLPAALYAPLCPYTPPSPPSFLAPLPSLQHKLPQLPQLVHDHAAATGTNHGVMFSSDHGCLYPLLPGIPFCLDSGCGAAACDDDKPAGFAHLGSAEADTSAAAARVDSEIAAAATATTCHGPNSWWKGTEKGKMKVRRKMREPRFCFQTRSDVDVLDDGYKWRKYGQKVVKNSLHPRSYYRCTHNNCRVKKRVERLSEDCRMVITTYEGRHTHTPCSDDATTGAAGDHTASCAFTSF
Take “CATATCTAACTTTTGACCATCCGTTTTATTTAAAAAAATACGGAGTCACCTAGTGCAG”: the binding signal is 8310 fluorescence intensity (a.u.). As to “CATAAACGACGCCGCATCAGACAAACTAAACGCGACAATACGGAGTCACCTAGTGCAG”, the binding signal is 8100 fluorescence intensity (a.u.). With “TTGCGTTTTGGGTGGTGAATTTTGATTTTGATTCTTTTTTCGGAGTCACCTAGTGCAG” the figure was 12700 fluorescence intensity (a.u.); with “CCATTTAGATTGGTGCCATTTTAAACTATATCTTTTTCTTCGGAGTCACCTAGTGCAG”, 8220 fluorescence intensity (a.u.); with “CCTCTTAACTCTTTCCCATTCCCAAATGCGCCACTGTCTCCGGAGTCACCTAGTGCAG”, 9190 fluorescence intensity (a.u.). As for “TTTGTTTTTTTTGCTTATTTAGTTTTTTTTTCAGCTTTTTCGGAGTCACCTAGTGCAG”, the binding signal is 17300 fluorescence intensity (a.u.). With “CTATGGTTTGGTTTGAATTTTACTGTTGTATGCTGTTCCCCGGAGTCACCTAGTGCAG”, the binding signal was 8660 fluorescence intensity (a.u.). As for “CTAGGAGGAGGATTAGTTCTTGCGCATCGCTTCTGAGCTCCGGAGTCACCTAGTGCAG”, the binding signal was 8200 fluorescence intensity (a.u.). The value for “CGCACGGTTGTTCTCGCCATGATCCTCCTTGCCGCTGTCACGGAGTCACCTAGTGCAG” was 8780 fluorescence intensity (a.u.). Regarding “ACACTTTGATCCCGATCGATGGCGCCATCCACTAATTGATCGGAGTCACCTAGTGCAG”, the binding signal is 10700 fluorescence intensity (a.u.). With “TGATTTATGAATTATGATTACTAATACTGTTTTTTGTCCTCGGAGTCACCTAGTGCAG” the figure was 8780 fluorescence intensity (a.u.). The value for “AGAGGGGACTGGGGAGGGGAGGGGCGGCGCTCGCTGGCTTCGGAGTCACCTAGTGCAG” was 17500 fluorescence intensity (a.u.); that for “CCGCCGTTGACTTTTTGTCTAACGTTTGACCATTCGTCTTCGGAGTCACCTAGTGCAG” was 36200 fluorescence intensity (a.u.); that for “GACCTTATTTGCATTGATTGACCTTATTTGCATTGATTTTCGGAGTCACCTAGTGCAG” was 19700 fluorescence intensity (a.u.). Take “TAACTTCTCAACTTTTTCACCATCTAAACACAGTCTTCATCGGAGTCACCTAGTGCAG”: the binding signal is 8400 fluorescence intensity (a.u.). As for “CGAGAAGGGGATGGGGAGGAGGAGAGGGAGCGGGAGAGGGCGGAGTCACCTAGTGCAG”, the binding signal was 10100 fluorescence intensity (a.u.). As for “TTTCGATTGATTTTGCCTCCTGAAGCGTTGTCTAGCTTTTCGGAGTCACCTAGTGCAG”, the binding signal is 8180 fluorescence intensity (a.u.). With “CTGTATTCATTAGGGTGGGACTGTATACTATAGTTATTATCGGAGTCACCTAGTGCAG” the figure was 15700 fluorescence intensity (a.u.); with “CATCATACAGTAACAGCACAAGCACACACTACACGCACTCCGGAGTCACCTAGTGCAG”, 8640 fluorescence intensity (a.u.); with “TTTTCTATACTGTATTTTGTGTCATTTTCAATCATTGATTCGGAGTCACCTAGTGCAG”, 14400 fluorescence intensity (a.u.).

With “CTCAACTCGGGATGACATTTGGGGTGTTTTTTTTTTGCAACGGAGTCACCTAGTGCAG”, the binding signal was 9820 fluorescence intensity (a.u.). Take “ACTCCCTCCATTTTTTTAATTGACGACGCCATTGACTTTTCGGAGTCACCTAGTGCAG”: the binding signal is 9350 fluorescence intensity (a.u.). With “AAGCGGTACCATGGGCGGGAGGGTATTTCTGTCCTTTTGTCGGAGTCACCTAGTGCAG” the figure was 17600 fluorescence intensity (a.u.). With “ATTTTATATGATTTCTTACAGACTTTTTTTATCATTTTACCGGAGTCACCTAGTGCAG”, the binding signal was 9760 fluorescence intensity (a.u.).

For the sequence “TTGACCAACGTTTAACCATTCGTTTCATTTAATTTTTTTTCGGAGTCACCTAGTGCAG”, the binding signal is 10800 fluorescence intensity (a.u.). For “TTCTCCATTTTTTCATGGTTGACTCTAATCTTCATGACTACGGAGTCACCTAGTGCAG”, the binding signal is 8280 fluorescence intensity (a.u.). In the case of “CGTAGGCCACGCCACCTCACCCTGTTGACCGAGTCAAACCCGGAGTCACCTAGTGCAG”, the binding signal is 11900 fluorescence intensity (a.u.). The value for “AAATTTAAAGTAATTTGACTTTGAAAGTCAAAACTTGTAACGGAGTCACCTAGTGCAG” was 8600 fluorescence intensity (a.u.); that for “GGTTCTTCTGAGCGGGGCCGGGGCGGGGCGGCAGCTGGGGCGGAGTCACCTAGTGCAG” was 30000 fluorescence intensity (a.u.).

As for “TCCATCACTAGCTATTTTGGTACTTTCATCTACTTATTACCGGAGTCACCTAGTGCAG”, the binding signal is 8340 fluorescence intensity (a.u.). Consider “ATCCTGATCAGATTCTGAACTCCTTTTCTCTCTGCGCCCACGGAGTCACCTAGTGCAG”, for which the binding signal was 8480 fluorescence intensity (a.u.). For “CTGCTGCAGTTGAGCTGTACTGTTTTGGTGGGTTGGTTTTCGGAGTCACCTAGTGCAG”, the binding signal was 13900 fluorescence intensity (a.u.). As for “AGCGTTGACCATACTTAAATCACAGTTTTCTTTTCTTTTTCGGAGTCACCTAGTGCAG”, the binding signal was 21800 fluorescence intensity (a.u.). With “ACACTGCCACTCTCTCCCTAGGCCTATAAATACCACCAGTCGGAGTCACCTAGTGCAG” the figure was 8340 fluorescence intensity (a.u.). With “TAGCTCGGATTCTGCCCCTAATCCCGCCGTCCGCCTCCGCCGGAGTCACCTAGTGCAG” the figure was 8490 fluorescence intensity (a.u.). As to “CGAACGGTTTAACATATTTAAAAAAGTCAACGGCGTCAAACGGAGTCACCTAGTGCAG”, the binding signal is 8310 fluorescence intensity (a.u.).

Regarding “GATCAAACGTTGGTTAAAAAGTCAACGGCGTCATACATTACGGAGTCACCTAGTGCAG”, the binding signal was 10700 fluorescence intensity (a.u.).

With “CGTATCTGCTCTGTTTTTCATCTCCTGTCATTTGTCTAAACGGAGTCACCTAGTGCAG”, the binding signal was 18500 fluorescence intensity (a.u.). The value for “TCTGCCTTGAAGTGGTACCGTGGGTGGGAGGGTAGTTATGCGGAGTCACCTAGTGCAG” was 11500 fluorescence intensity (a.u.). “TATGAAGTTGATTTTGTGGATTTTTTCATCGTGATTTATTCGGAGTCACCTAGTGCAG”: the binding signal was 8890 fluorescence intensity (a.u.).

“GACACTAATGTGTGTGAAGGGGAGATTGTTGAATGGTTCCCGGAGTCACCTAGTGCAG”: the binding signal was 65200 fluorescence intensity (a.u.).

“GATTCTAAACATCCACTCACACCTCATTTTTTTCATTAGCCGGAGTCACCTAGTGCAG”: the binding signal was 9350 fluorescence intensity (a.u.).
